Measured values from paper PMC10163288.
The list is a sample of the results. The hit rate among all sequences tested is not known here.

B1: il2ra_site1_1z92_normal_mot_HHH_b1_04329_000000069_0001_1_19_H_._HHH_b2_03912_0001_0000100007_0000001_0_af2pred_0001_af2pred_1 (protein)
chain: SSSSIELIRFADEVVLRLAEEYKLSDEDAQYLAEVAIELIRRGYSEEEIEEILQEEAEKLSSSSS
B2: il2ra_site2_2erj_sap_19_mot_HHH_b2_00505_000000221_0001_1_17_H_._HHH_b1_08169_0001_0000200013_0000001_1_0001 (protein)
chain: SSSSSEWLHRSYKLANELMHLLARGDEEEFERLVEEIEKFAEERDNKVLKEIVESLHRLFNSSSS
B3: il2ra_site1_2b5i_normal_mot_HHH_b2_04910_000000118_0001_1_19_H_._HHH_b1_07294_af2_0001_0000100005_0000001_0_af2pred_dldesign_0_af2pred (protein)
chain: SSSSSSKEALELFLKANEAYQAGNYEEAKKLLEEALEKAKAAGMTALVKMIESALESLSSSSSSS
B4: il2ra_site1_3nfp_sap_20_mot_HHH_b2_00213_000000088_0001_1_18_H_._HEEHE_0331_af2_0001_0000400039_0000001_0_0001_af2pred_dldesign_0_af2pred (protein)
chain: SSSSSLRKELERLLKKAYETGKKNDKEKLKKLLEEALKLAKENKAKLSVKFLERALKQLKSSSSS
B5: il2ra_site1_1z92_normal_mot_HHH_b1_04604_af2_000000029_0001_42_56_H_._HHH_b2_07020_af2_0001_0000300012_0000001_0 (protein)
chain: SSSSSSDVIELALRLARALRRGDEEEVQELLEELKRYAEERDNRAAREIAERIEKHLGSSSSSSS
B6: il2ra_site1_1z92_sap_15_mot_e1ae4cb039f7b6770b9307eb87230ce5_0001_000000230_0001_37_51_H_._22eb9e4dad251339c268dc73c902281b_0001_0001_0000100004_0000001_0_0001_ … (protein)
chain: SSSSSSERDARIVVELAVRAAGLSEEQQEELERLAKELLEEGYSFEEIARILDKLALELGSSSSS
B7: il2ra_site2_2erj_sap_13_mot_HHH_b2_06689_af2_000000039_0001_18_34_H_._HHH_b1_05500_af2_0001_0000100002_0000001_0_0001 (protein)
chain: SSSSSEELHRLYELAVELLRAVAEGDEELVREILEEVEELAERADSENVKELIENLHRLFNSSSS
B8: il2ra_site1_2b5i_normal_mot_HHH_b1_02271_000000068_0001_1_16_H_._HHH_b2_05772_0001_0000400026_0000001_0_af2pred_dldesign_0_af2pred (protein)
chain: SSSSSPELKRLVEEALRRAEAAKAAGRVREALEILNAAHKKADEADDEELSDELEAKAKELSSSS
B9: il2ra_site1_1z92_sap_10_mot_d8cfa582855fb05d91e09f57594ab115_0001_1_000000067_0001_37_51_H_._HEEHE_2450_0001_0000100007_0000001_0_0001 (protein)
chain: SSSSSEAERAFELIREIDEVIREGDEEEAKRLLEELRRLAEERNSPTMKRLLELLEEALEGSSSS
B10: il2ra_site2_2erj_normal_mot_6bd1339e93f6fdda22195c76da45ec5d_0001_000000136_0001_37_51_H_._ems_3hC_696_0001_0000700021_0000001_0_af2pred_0001_af2pred (protein)
chain: LEEDILRAFRIAVELLEKFRDDPEIERLVLEASLELTEAIEENDEEKIERVIEKIEEIKEEADSS
B11: il2ra_site2_3nfp_sap_19_mot_HHH_b1_03376_000000004_0001_41_55_H_._88162e6262ef81793ed720f4f561f318_0001_0001_0000800035_0000001_0_0001_af2pred_0001_1_af2pred_sw … (protein)
chain: SSDEEQEESEELKELIREALEKNDDEKLRKLIKEAASFALQLNDEELLEFASEARALLAKLRLSS
B12: il2ra_site1_1z92_normal_mot_922575b2e9738a49cb663a995786872c_0001_af2_000000234_0001_18_32_H_._09c2afe89fb4cbada1505b3a46965288_0001_af2_0001_0000100006_0000001 … (protein)
chain: GPEQELEELEEELGDPREAIRLLLEELEEESGDPELARQFLKIEIKRLFNVPPEEAERLLREAEK
B13: il2ra_site1_3nfp_normal_mot_HHH_b1_04931_000000291_0001_38_56_H_._5fa2c1a30f04debedfe40931e4d0b367_0001_af2_0001_0000700055_0000001_0 (protein)
chain: DVRFLLEAARFAGDELVVEVAEKLEELREEDPDDQEVKELVQKLLQLLAKDPEEAKKLAEELKRR
B14: il2ra_site1_3nfp_normal_mot_ems_3hC_3_0002_000000237_0001_23_41_H_._971380201c9414114138cf1fdc40c0f4_0001_1_0001_0000300014_0000001_0_af2pred_0001_af2pred (protein)
chain: SLAEELVEEIEEKGLPPEEIEKLIREILKRIGDPEEAREFFEELMRLAAKNRNEELLEAIKLVLR
B15: il2ra_site1_3nfp_sap_10_mot_HHH_b2_00770_af2_000000063_0001_1_19_H_._HHH_b2_07788_0001_0000400012_0000001_0_0001 (protein)
chain: NEEARRLAEAIARGDPRVEELIEELVEELKRKGDPDLRHALKALARMARSFGNPELAEELERLLK
B16: il2ra_site1_1z92_normal_mot_HHH_b1_07828_af2_000000107_0001_18_34_H_._HHH_b1_02447_af2_0001_0000300012_0000001_0 (protein)
chain: SSSSDLEEAIEILLQAIRRAIEAGNEKAAERFIEFAKEQIEDSGDPELERILRELEELLRSSSSS
B17: il2ra_site1_2b5i_normal_mot_HHH_b1_02271_000000068_0001_1_16_H_._HHH_b1_08003_0001_0000900024_0000001_0_af2pred_dldesign_0_af2pred (protein)
chain: SSSSSDKKAEVERLIEEAERLYKAGKRREALEKLNEAKKLADAADDEELEDKIEELAKKISSSSS
B18: il2ra_site1_3nfp_sap_13_mot_0eddeacbb14b769e73e254714f31e2f9_0001_af2_000000052_0001_37_51_H_._3685a7fc0315cffcf770f862f50b42b9_0001_1_0001_0000400028_0000001_0 … (protein)
chain: SDLEEEVRELIELIKEFAEERNSPVAKLYAELLEEAARRAEERNDERSLRYVLRSARLALRSGSS
B19: il2ra_site1_1z92_sap_18_mot_HHH_b1_00368_000000203_0001_23_39_H_._d7cfadeb27be910639eb6e95e3396c32_0001_af2_0001_0000300014_0000001_0_0001 (protein)
chain: SSSSDEELEERVKQFAEELVKELGLDEHAREALEKDAEAAVRLGFSERSIKLALERAARRASSSS

Molecular target: il2ra, P01589
Sequence (P01589 whole entry): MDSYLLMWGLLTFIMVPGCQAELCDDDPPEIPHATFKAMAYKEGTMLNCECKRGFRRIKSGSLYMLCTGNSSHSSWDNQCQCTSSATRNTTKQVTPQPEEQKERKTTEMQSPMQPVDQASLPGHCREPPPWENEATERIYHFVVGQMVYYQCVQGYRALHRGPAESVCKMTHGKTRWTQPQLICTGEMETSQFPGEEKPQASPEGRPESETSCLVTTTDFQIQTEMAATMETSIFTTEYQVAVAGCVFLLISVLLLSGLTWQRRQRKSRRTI
Assay: yeast display titration

Apparent Kd, inactive:
B1 no binding seen, B2 no binding seen, B3 no binding seen, B4 > 1470 nM, B5 no binding seen, B6 no binding seen, B7 no binding seen, B8 no binding seen, B9 no binding seen, B10 no binding seen, B11 no binding seen, B12 no binding seen, B13 no binding seen, B14 no binding seen, B15 no binding seen, B16 no binding seen, B17 no binding seen, B18 no binding seen, B19 no binding seen
